Assay results published in PubChem BioAssay (NCATS).
Values joined by “and” are separate entries in the source; they are usually repeats but may differ in a detail not shown here. Equal entries are not always repeated. Inconclusive results are not listed. Active and inactive are the calls of the source. Calls come from the whole dose curve; as a rule, active = well fitted cell-killing curve with a large enough effect; inconclusive = small, poorly fitted or top-dose-only effect, or effect the other way; inactive = flat fitted curve, though single readings scatter. Peptide text beside a SMILES is read from it.

Assay: qHTS assay for cell viability of HEK293 cells (AID 743288); note: nearly all actives have a fitted effect of over 50% in size
Conditions: ATP luminescence (CellTiter-Glo), 18 h; max response: hits give low values
Outline: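 Readout is luciferase-coupled ATP content (CellTiter-Glo luminescence, 30 min room temperature) as a measure of metabolically competent cells. Parental HEK293 cells were plated 5 h or more before compound addition, then treated 18 h at 37 C.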
% is set by controls: 0 for no effect and ±100 for the full control effect; potency is the fitted concentration of half-maximal effect.

| Compound | max response | Potency |
| --- | --- | --- |
| Nc1ccc(S(N)(=O)=O)cc1 | -1.9% (inactive) |  |
| Nc1nc(Cl)nc2c1ncn2[C@H]1C[C@H](O)[C@@H](CO)O1 | -15% (inactive) |  |
| CCCc1cc(=O)[nH]c(=S)[nH]1 | -1.41% (inactive) and 0.952% (inactive) |  |
| CS(=O)(=O)OCCCCOS(C)(=O)=O | -9.44% (inactive) and 3.38% (inactive) and -6.4% (inactive) |  |
| COc1cc(OC)c(C(=O)CCCN2CCCC2)c(OC)c1 | -5.06% (inactive) |  |
| CCCCC(CC)COC(=O)C(C#N)=C(c1ccccc1)c1ccccc1 (centres undefined) | -27.9% (inactive) |  |
| Cc1ccc(C)c(OCCCC(C)(C)C(=O)O)c1 | -0.77% (inactive) and -7.02% (inactive) |  |
| COC(=O)[C@H](Cc1ccccc1)NC(=O)[C@@H](N)CC(=O)O (H-Asp-Phe-OMe) | -2.43% (inactive) and -2.64% (inactive) |  |
| c1ccc2[nH]c(-c3cscn3)nc2c1 | -17.6% (inactive) and -12.7% (inactive) |  |
| N[C@@H](Cc1cc(I)c(Oc2cc(I)c(O)c(I)c2)c(I)c1)C(=O)O | -6.73% (inactive) |  |
| NS(=O)(=O)c1cc(C(=O)O)c(NCc2ccco2)cc1Cl | 5.51% (inactive) and -8.33% (inactive) |  |
| CN(C)c1ccc2nc3ccc(=[N+](C)C)cc-3sc2c1 |  | 11.2 µM (active) |
| COc1c2occc2cc2ccc(=O)oc12 | 1.56% (inactive) and -7.55% (inactive) |  |
| CCc1nc(N)nc(N)c1-c1ccc(Cl)cc1 |  | 10 µM (active) and 12.6 µM (active) |

Assay: qHTS assay for cell viability of the p53RE-bla HCT-116 cell line (AID 743292); note: nearly all actives have a fitted effect of over 55% in size
Conditions: p53RE-bla HCT-116 viability, ATP luminescence, 16 h; series mostly up to 95 µM
Outline: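 HCT-116 p53RE-bla cells seeded 4,000/well; 5 h at 37 C; compound (DMSO) added; 16 h at 37 C; CellTiter-Glo added, 30 min RT; luminescence read.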

| Compound | Potency |
| --- | --- |
| CCN(CC)C(=S)SSC(=S)N(CC)CC | inactive |
| Nc1ccc(S(N)(=O)=O)cc1 | inactive |
| Nc1nc(Cl)nc2c1ncn2[C@H]1C[C@H](O)[C@@H](CO)O1 | inactive |
| CCCc1cc(=O)[nH]c(=S)[nH]1 | inactive |
| CS(=O)(=O)OCCCCOS(C)(=O)=O | inactive |
| COc1cc(OC)c(C(=O)CCCN2CCCC2)c(OC)c1 | inactive |
| CCCCC(CC)COC(=O)C(C#N)=C(c1ccccc1)c1ccccc1 (centres undefined) | inactive |
| Cc1ccc(C)c(OCCCC(C)(C)C(=O)O)c1 | inactive |
| COC(=O)[C@H](Cc1ccccc1)NC(=O)[C@@H](N)CC(=O)O (H-Asp-Phe-OMe) | inactive |
| c1ccc2[nH]c(-c3cscn3)nc2c1 | inactive |
| N[C@@H](Cc1cc(I)c(Oc2cc(I)c(O)c(I)c2)c(I)c1)C(=O)O | inactive |
| NS(=O)(=O)c1cc(C(=O)O)c(NCc2ccco2)cc1Cl | inactive |
| CN(C)c1ccc2nc3ccc(=[N+](C)C)cc-3sc2c1 | 28.2 µM (active) |
| COc1c2occc2cc2ccc(=O)oc12 | inactive |
| CCc1nc(N)nc(N)c1-c1ccc(Cl)cc1 | 28.2 µM (active) |
